# BAZ2B block: blocks human BAZ2B | AlphaScreen BAZ2B-H3K14Ac peptide displacement | Potency, µM (titrated, usually from 114 µM), for the others: at the highest dose activity change, negative = inhibition, usual class: inhibitors | actives 4.4% (n = 360,000); also: % is scaled to controls: 0 for no effect and ±100 for the full control effect; nearly all actives have a fitted effect of over 60% in size
#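 Multi-concentration screen (max 110 uM) measuring displacement of acetylated histone H3 peptide from BAZ2B by AlphaScreen, using 50 nM protein, 50 nM peptide and 10 ug/mL streptavidin donor plus Ni-chelate acceptor beads.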
# G9a block: G9a (human) methyltransferase inhibition; AID 504332; G9a H3K9 monomethylation, AlphaScreen, 2 h; Potency, µM (titrated, usually from 102 µM), without a hit: top-dose activity, negative = inhibition, actives largely listed as inhibitors; actives 8.8% (n = 350,000); also: % is scaled to controls: 0 for no effect and ±100 for the full control effect; nearly all actives have a fitted effect of over 75% in size
#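 Using a bead-based AlphaScreen, monomethylated H3K9 product from 2 h room-temperature reactions (G9a 20 nM, peptide 500 nM, SAM 20 uM) was detected with 0.5 ug/mL rabbit anti-H3K9me1 antibody.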
# JMJD2A Tudor inh: blocks the human JMJD2A Tudor domain. O75164. AlphaScreen JMJD2A-Tudor / H3K4me3 peptide binding. Potency, µM (series often up to 114 µM), for inactives: at the top dose activity change, negative = inhibition, actives largely listed as inhibitors. actives 4.4% (n = 390,000). AID 504339; also: % is scaled to controls: 0 for no effect and ±100 for the full control effect; nearly all actives have a fitted effect of over 50% in size
# HP1b chromo inh: inhibitors of HP1-beta chromodomain binding to methylated histone tails | AlphaScreen HP1-beta / biotin-H3K9me3 peptide binding | actives 0.56% (n = 390,000) | AID 540317 | Potency, µM (highest dose often 114 µM), without a hit: at the top dose activity change, negative = inhibition, most hits filed as inhibitors; also: nearly all actives have a fitted effect of over 70% in size
#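 Compound inhibition of the preformed complex between 50 nM HP1-beta and 50 nM biotinylated H3K9me3 peptide was read by AlphaScreen. Buffer was PBS pH 7.4 with 0.01% Tween-20. Incubations ran 30 min at room temperature, with 10 ug/mL donor/acceptor beads.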
# Sfp PPTase inh: Sfp phosphopantetheinyl transferase inhibition | AID 1490 | Biochemical Sfp PPTase activity, qHTS | actives 3.5% (n = 310,000) | Potency, µM, without a hit: largest response in the series, negative = inhibition, usual class: inhibitors;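 also: the enzyme is Sfp with the accession as filed and its product quenches rhodamine fluorescence; 0% = enzyme reaction without inhibitor and -100% = no enzyme wells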
#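 After 15 min at room temperature with compound, 15 nM Sfp received 5 uM rhodamine-CoA plus 12.5 uM BHQ-2-ybbR (50 mM Hepes pH 7.6, 10 mM MgCl2). Rate came from the fluorescence difference over 30 min, ex 525/em 598 nm.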
# The depositor's hits bear a star; ? = inconclusive; . = not tested or not shown; [ ] = dose if it differs, or a comment. Compounds with a hit are over-represented: about 12% of the library has one in this group of screens. Calls follow the shape of the dose curve; as a rule, active = well fitted curve in the direction sought with a large enough effect; inconclusive = small, poorly fitted or top-dose-only effect, or another doubt; inactive = no such curve, though single readings can be large; an effect the other way counts as inactive or inconclusive. Potency is read from the fitted curve at half-maximal effect.
SMILES,BAZ2B block,G9a block,JMJD2A Tudor inh,HP1b chromo inh,Sfp PPTase inh
COc1ccc(-c2nc3cnc(N4CCOCC4)nc3n(-c3ccc(OC)cc3)c2=O)cc1,.,3.0%[0.501 µM],.,.,-25.0%
CCn1c(Cc2cccc3ccccc23)nnc1SCC(=O)Nc1nccs1,5.6%,10µM*,79.4µM*,26.1%,13.3%
O=C(CSc1nc2ccccc2c(=O)n1-c1ccccc1)N1CCC1,-17.8%,-5.2%,-10.2%,31.8%,11.5%
Cc1ccc(S(=O)(=O)NN2C(=O)/C(=C/c3cccs3)SC2=S)cc1,?,20µM*,?,-13.6%,79.4µM*
CCOC(=O)c1ccc2c(c1)[n+](CC)c(C)n2-c1ccccc1,?,31.6µM*,0.7%,-24.6%,-5.9%
CC(C)Cc1csc(=S)[nH]1,.,.,3.98µM*,6.1%[57 µM],.
Cc1cc(N/N=C/c2ccc(O)cc2)c2cccc(C)c2n1,39.8µM*,.,?,?,-27.0%
COc1ccc(N2CCN(C(=O)c3ccc(S(=O)(=O)N4CCOCC4)cc3)CC2)cc1,-27.8%,8.91µM*,-26.6%,-16.7%,9.2%
CCOc1ccc(Cl)cc1S(=O)(=O)NCc1ccccn1,-15.0%,-4.5%,-12.0%[11.4 µM],-31.3%,0.7%
O=C(COC(=O)c1ccc([N+](=O)[O-])s1)NCc1ccc(F)cc1,3.3%,-14.1%[59 µM],4.5%,34.5%,14.8%
COc1ccc(CN2CCOCCOCCOCCOCCOCC2)cc1,3.1%,-1.6%,-4.3%,8.0%,17.4%
COc1cccc2sc(N(CCCN(C)C)C(=O)c3ccc(S(=O)(=O)N4CCc5ccccc5C4)cc3)nc12,?,?,?,-9.1%,-19.0%
COc1ccc(C2C3C=CCC(c4cccc(-c5ccc(N(C)C)cc5)c4)C3C(=O)N2Cc2ccccc2)cc1Cl (stereo unspecified),.,.,?,-10.9%,3.6%
C[C@H](NC(=O)c1nc[nH]c1C(=O)NCCCCCN)C(=O)OCc1ccccc1,50.1µM*,-10.2%[2.33 µM],44.7µM*,26.0%,.
CN(C)NC1CCS(=O)(=O)C1 (stereo unspecified),?,10µM*,?,52.3%,-19.3%
CCCCCCCCCCOC(=O)NC1CCS(=O)(=O)C1 (stereo unspecified),-0.3%,21.8%,6.2%,47.1%,-0.4%
COc1ccc(C)cc1Nc1ncnc2c1c(-c1ccccc1)cn2-c1ccc(C)cc1,-19.1%,-3.0%[59 µM],-13.5%,28.1%,.
COc1cccc(C2=CC(c3ccccc3)n3nnnc3N2)c1 (stereo unspecified),3.1%,39.8µM*,-15.1%,27.8%,44.7µM*
Cc1ccc(S(=O)(=O)NN2C(=O)/C(=C\c3ccc(Cl)cc3)SC2=S)cc1,-26.8%,-10.1%,-27.7%,-20.4%,17.2%
CCOC(=O)c1cnc2cc(C(F)(F)F)ccc2c1N1CCN(c2cccc(Cl)c2)CC1,1.9%,41.0%[59 µM],-21.3%,79.4%,.
O=C(NC(=S)Nc1ccc(CN2CCOCC2)cc1)c1ccc(-c2cccc(Cl)c2)o1,?,?,?,-6.8%,-2.0%
Cc1cccc(CCNC(=O)Cc2ccc(NC3=NC4CS(=O)(=O)CC4S3)cc2)c1 (stereo unspecified),-11.6%,.,-12.7%,26.7%,4.4%
CCN1CCN(C(=S)Nc2ccc3nc4n(c(=O)c3c2)CCCCC4)CC1,-7.8%,44.7µM*,-6.3%,50.3%,12.9%
COc1ccc(Cn2cccc(NC(=O)Nc3cccc(OC)c3)c2=O)cc1,?,.,?,6.6%,4.5%
O=C(CN1CCCCCC1)Nc1cccc(NC(=O)CN2CCCCCC2)c1,-6.1%,12.3%[0.501 µM],-6.3%,17.9%,4.7%
SMILES,BAZ2B block,G9a block,JMJD2A Tudor inh,HP1b chromo inh,Sfp PPTase inh
Cc1ccc(O)c(NC(=O)c2ccc(Br)c(S(=O)(=O)N3CCCCC3)c2)c1,17.8µM*,?,?,-5.1%,.
CCN(CC)S(=O)(=O)c1ccc2c(c1)[nH]c(=S)n2CC,.,7.94µM*,-15.9%,-3.6%,56.2µM*
O=C1CC(N(O)c2ccccc2)C(=O)N1c1ccc(Cl)c(Cl)c1 (stereo unspecified),-12.8%,50.1µM*,-13.3%,17.6%,11.2%
O=C(O)c1ccccc1NS(=O)(=O)c1ccc(NN=Cc2ccccc2F)c([N+](=O)[O-])c1,.,.,20µM*,50.1µM*,.
Fc1ccc(-c2csc(-c3nc(-c4ccc(Br)s4)cs3)n2)cc1,4.5%,-0.5%[59 µM],0.3%,21.8%,.
O=C1CCC/C=C\C[C@H](CC(=O)N(CCO)Cc2ccccc2)C(=O)N2CCC[C@@H]2CO1,.,.,-21.1%,14.0%,.
CCOc1cc(CNc2ccc(O)cc2)ccc1OCc1ccc(Cl)cc1Cl,?,?,79.4µM*,-38.1%,?
CCc1cc2c(=O)n(Cc3ccco3)c(SCC(=O)NC3CCS(=O)(=O)C3)nc2s1 (stereo unspecified),-20.5%,50.1µM*,-28.3%,10.8%,31.6µM*
O=C(CCCOc1ccccc1)Nc1ccccc1C(F)(F)F,12.3%,16.5%[59 µM],6.7%[57.1 µM],66.5%,4.2%
CC1=C(C(=O)OC2CCCC2)C(c2ccc(Cl)cc2)CC(=O)N1 (stereo unspecified),-7.0%,7.5%[59 µM],4.5%,32.7%,.
COc1ccc2cc(C(c3nnnn3Cc3ccccc3)N3CCCCCC3)c(=O)[nH]c2c1 (stereo unspecified),-1.5%,12.6µM*,-16.9%,28.9%,?
CCOC(=O)c1c(CSc2ccccc2)n(C)c2ccc(O)c(CN3CCN(C)CC3)c12,?,.,44.7µM*,-15.9%,-10.2%
CCOC(=O)c1c(NC(=O)Cc2cccs2)sc2c1CCCC2,17.4%,11.9%,13.0%,64.7%,31.6µM*
Cn1c(=O)c(-c2cc(=O)[nH][nH]2)c(O)c2ccccc21,56.2µM*,-28.5%,35.5µM*,7.5%,22.0%
Cc1cccc2nc(-c3ccco3)c(Nc3ccc4c(c3)OCO4)n12,20µM*,35.5µM*,44.7µM*,?,?
CSc1ccc(NC(=O)NCCN2CCc3ccccc3C2)cc1,?,?,?,-4.7%,-28.3%
O=C1C(Cl)=C(NCC2CCCO2)C(=O)N1C1CCCCC1 (stereo unspecified),-2.8%,-3.1%[0.0925 µM],0.0%[57.1 µM],77.3%,39.8µM*
CCc1ccc(-c2nc(SCC(=O)NCC3CCCO3)c(-c3ccc(F)cc3)[nH]2)cc1 (stereo unspecified),-3.2%,-19.3%[59 µM],-8.9%,30.1%,.
NC1(C(=O)O)CCc2cc(P(=O)(O)O)ccc21 (stereo unspecified),.,-2.4%[59 µM],.,.,56.2µM*
O=C(O)c1cc(N/N=C2/CC(c3ccccc3)Oc3ccccc32)ccc1Cl (stereo unspecified),-38.0%,11.2µM*,?,-4.9%,12.8%
COCCN(C(=O)COC(=O)COc1ccc(Cl)c(C)c1)c1c(N)n(Cc2ccccc2)c(=O)[nH]c1=O,-3.4%,39.8µM*,-19.9%,16.8%,4.4%
Cc1ccc(S(=O)(=O)N2[C@@H](c3ccc(F)cc3)C(C(=O)O)=C[C@H]2CC2CCCC2)cc1,.,.,-15.9%,23.5%,.
CN1CCc2c(n(CC(O)CN3C(=O)c4ccccc4S3(=O)=O)c3ccccc23)C1=O (stereo unspecified),-5.1%,-27.3%[59 µM],-29.7%,16.2%,8.5%
COc1cc(C2NC(=S)NC(O)(C(F)(F)F)C2C(=O)c2cccs2)cc(OC)c1O (stereo unspecified),-1.8%,79.4µM*,-7.8%,40.4%,-15.7%

# Screening results from PubChem BioAssay.
